Bioassay records from PubChem.
Only some compounds are listed: those with a hit (about 19% of all), similar ones and a draw of the others.
KB-V1 MDR tox: qHTS assay for MDR1-selective chemotherapeutics: Primary screen using the drug-selected MDR subline cells KB-V1 | Potency, µM (doses to about 46.1 µM), hits mostly cytotoxic | KB-V1 MDR cells viability, CellTiter-Glo, 72 h | 3.4% of 400,000 active; also: nearly all actives have a fitted effect of over 60% in size
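Compound-treated KB-V1 multidrug-resistant cells, 72 h, 37 degrees C; viability by CellTiter-Glo. Fitted qHTS curves give the values.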
TDP1 cell CPT: qHTS for Inhibitors of human tyrosyl-DNA phosphodiesterase 1 (TDP1): qHTS in cells in presence of CPT | chicken DT40 Tdp1-/-;hTDP1 cells + 20 nM CPT, ATP luminescence, 48 h | Potency, µM (titrated, usually from 46.2 µM), without a hit: top-dose activity change, negative = growth inhibition, actives largely listed as inhibitors | 12% of 420,000 active; also: nearly all actives have a fitted effect of over 55% in size
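Chicken DT40 Tdp1-/- cells complemented with human TDP1, 400 cells/well, exposed to compounds plus 20 nM camptothecin for at least 48 h at 37 C; viability read as ATP content by CellTiter-Glo luminescence.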
DT40 TDP1 no CPT: qHTS for Inhibitors of human tyrosyl-DNA phosphodiesterase 1 (TDP1): qHTS in cells in absence of CPT; DT40 Tdp1-/- hTDP1 cells, no CPT, ATP luminescence, 48 h; Potency, µM (top dose mostly 46.2 µM), without a hit: top-dose activity change, negative = growth inhibition, hits mostly inhibitors; 15% of 420,000 active; AID 686978, 2013; also: nearly all actives have a fitted effect of over 55% in size
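Growth of hTDP1-complemented DT40 Tdp1-knockout cells is measured by ATP luminescence after at least 48 hr compound exposure at 37 °C, with DMSO substituting for the 20 nM CPT used in the parallel screen.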
HT1080NT lethal: qHTS for induction of synthetic lethality in tumor cells producing 2HG: qHTS for the HT-1080-NT fibrosarcoma cell line | HT-1080-NT fibrosarcoma viability, CellTiter-Glo ATP luminescence, 48 h | Potency, µM (titrated, usually from 46.1 µM), without a hit: at the top dose activity, negative = less viability, hits mostly cytotoxic | 1.6% of 360,000 active;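 also: NT is the 2HG producing partner of a matched IDH1 knockdown line; 0% = DMSO-treated cells and -100% = media-only wells without cells; nearly all actives have a fitted effect of over 55% in size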
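750 cells/well, RPMI + 5% FBS; 2 h settle, compound pin-transfer, 48 h at 37 degrees C. CellTiter-Glo 10 min RT, luminescence. Normalized to DMSO and media-only wells.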
KB-3-1 tox: qHTS assay for MDR1-selective chemotherapeutics: Primary screen using the parental adenocarcinoma cell KB-3-1; Potency, µM (series often up to 46.1 µM), hits mostly cytotoxic; KB-3-1 viability, CellTiter-Glo ATP luminescence, 72 h; AID 1347075, 2019; 1.4% of 400,000 active; also: nearly all actives have a fitted effect of over 60% in size
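KB-3-1 cells, DMEM (no phenol red) + 10% FBS; compound by pin transfer, 72 h, 37 °C. Readout: CellTiter-Glo luminescence after 10 min. Data normalized, curve-fitted.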
HT1080 IDH1KD tx: qHTS for induction of synthetic lethality in tumor cells producing 2HG: qHTS for the HT-1080-IDH1KD cell line; HT-1080 IDH1 knockdown viability, ATP luminescence, 48 h; Potency, µM (highest dose often 46.1 µM), for the others: top-dose activity, negative = toxicity, hits mostly cytotoxic; 2% of 360,000 active; AID 686971, 2013;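 also: 0% = DMSO wells and -100% = cell-free medium wells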
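CellTiter-Glo luminescence after 48 h compound exposure at 37 degrees C of IDH1-knockdown HT-1080 cells in 5% FBS RPMI. %Activity scaled between DMSO wells and cell-free media wells, with curves fitted and assigned curve classes.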
* hit, by the source's call. Calls follow the shape of the dose curve; as a rule, active = well fitted curve in the direction sought with a large enough effect; inconclusive = small, poorly fitted or top-dose-only effect, or another doubt; inactive = no such curve, though single readings can be large; an effect the other way counts as inactive or inconclusive. Unless noted, % is scaled to controls: 0 for no effect and ±100 for the full control effect; potency is read from the fitted curve at half-maximal effect.

What do the screens show for `O=C(NCc1cccc(F)c1)c1ccc(NC(=O)c2nsc3ccccc23)cc1`?
KB-V1 MDR tox: inactive; TDP1 cell CPT: inconclusive; DT40 TDP1 no CPT: inconclusive; KB-3-1 tox: inactive

Results for O=C(N/N=C\c1c(O)ccc2ccccc12)c1ccc(O)cc1 ?
KB-V1 MDR tox: inactive; TDP1 cell CPT: inconclusive; DT40 TDP1 no CPT: 6.51µM*; HT1080NT lethal: inconclusive; KB-3-1 tox: inactive; HT1080 IDH1KD tx: inconclusive

What do the screens show for `COc1cc(CN2CCCC(CO)(Cc3cccc(Cl)c3)C2)cc(OC)c1O` (stereo not drawn)?
KB-V1 MDR tox: inactive; TDP1 cell CPT: inconclusive; DT40 TDP1 no CPT: inconclusive; HT1080NT lethal: -13.2%; KB-3-1 tox: inactive; HT1080 IDH1KD tx: -0.2%

Results for CN(C)c1ccc(NC(=O)Nc2ccc3c(c2)c(=O)n(C)n3Cc2ccccc2)cc1 ?
KB-V1 MDR tox: inactive; TDP1 cell CPT: 23.1µM*; DT40 TDP1 no CPT: 16.4µM*; HT1080NT lethal: inconclusive; KB-3-1 tox: inactive; HT1080 IDH1KD tx: inconclusive

How did CN(CC(=O)Nc1cc(S(=O)(=O)N2CCCC2)ccc1Cl)Cc1nc2ccccc2c(=O)[nH]1 do in these assays?
KB-V1 MDR tox: inactive; TDP1 cell CPT: inconclusive; DT40 TDP1 no CPT: 20.6µM*; HT1080NT lethal: -4.8%; KB-3-1 tox: inactive; HT1080 IDH1KD tx: -7.7%

Results for CC(=O)N1CCN(C(=O)CSc2ncnc3sc(C)c(C)c23)CC1 ?
KB-V1 MDR tox: 14.6µM*; TDP1 cell CPT: -3.2%; DT40 TDP1 no CPT: -3.9%; HT1080NT lethal: 8.4%; KB-3-1 tox: inconclusive; HT1080 IDH1KD tx: 8.4%

How did Cc1cccc(CSC2=NCCN2S(=O)(=O)c2ccc(F)cc2)c1 do in these assays?
KB-V1 MDR tox: inactive; TDP1 cell CPT: 16.4µM*; DT40 TDP1 no CPT: inconclusive; HT1080NT lethal: -6.8%; KB-3-1 tox: inactive; HT1080 IDH1KD tx: -17.6%

What do the screens show for `Cc1csc(NC(=S)NC(=O)c2ccccc2)n1`?
KB-V1 MDR tox: inactive; TDP1 cell CPT: inconclusive; DT40 TDP1 no CPT: 18.4µM*; HT1080NT lethal: 7.1%; KB-3-1 tox: inactive; HT1080 IDH1KD tx: -8.8%

Results for CCOC(=O)C1CCCN(c2c(C(=O)c3ccccc3)cnc3ccc(OC)cc23)C1 (stereo not drawn) ?
KB-V1 MDR tox: inconclusive; TDP1 cell CPT: 14.6µM*; DT40 TDP1 no CPT: 20.6µM*; HT1080NT lethal: 9.2%; KB-3-1 tox: inactive; HT1080 IDH1KD tx: 16.9%

How did CC(CNC(=O)c1ccc2nc(CCc3ccccc3)oc2c1)c1ccccc1 (stereo not drawn) do in these assays?
KB-V1 MDR tox: inactive; TDP1 cell CPT: -25.2%; DT40 TDP1 no CPT: inconclusive; KB-3-1 tox: inactive

What do the screens show for `O=C(Nc1ccc(-c2cn3cccnc3n2)cc1)c1ccccc1F`?
TDP1 cell CPT: inconclusive; DT40 TDP1 no CPT: 16.4µM*

Results for CC(CNC(=O)COC(=O)c1ccco1)c1ccccc1 (stereo not drawn) ?
KB-V1 MDR tox: inactive; TDP1 cell CPT: 0.1%; DT40 TDP1 no CPT: 1.2%; HT1080NT lethal: -2.9%; KB-3-1 tox: inactive; HT1080 IDH1KD tx: 5.1%

Results for COCCNc1ncnc2c1ncn2[C@H]1CN(Cc2ccncc2)C[C@@H](CO)O1 ?
KB-V1 MDR tox: inactive; TDP1 cell CPT: -11.8%; DT40 TDP1 no CPT: -3.8%; HT1080NT lethal: 18.1%; KB-3-1 tox: inactive; HT1080 IDH1KD tx: 3.3%

What do the screens show for `Cc1cc(C)cc(OCC(O)CN2CCN(Cc3ccc4c(c3)OCO4)CC2)c1` (stereo not drawn)?
KB-V1 MDR tox: inactive; TDP1 cell CPT: 13µM*; DT40 TDP1 no CPT: 20.6µM*; HT1080NT lethal: -10.2%; KB-3-1 tox: inactive; HT1080 IDH1KD tx: -20.4%

Results for CCOC(=O)c1c(C)n(-c2ccc(C)cc2)c2c(C(C(C)=O)C(=O)O)c(Br)c(O)c(O)c12 (stereo not drawn) ?
KB-V1 MDR tox: inactive; TDP1 cell CPT: 23.1µM*; DT40 TDP1 no CPT: 23.1µM*; HT1080NT lethal: inconclusive; KB-3-1 tox: inactive; HT1080 IDH1KD tx: -18.6%

What do the screens show for `NC(=O)CC(NC(=O)Cc1ccc(Br)cc1)c1ccc(NC2CCCCCC2)c([N+](=O)[O-])c1` (stereo not drawn)?
KB-V1 MDR tox: inconclusive; TDP1 cell CPT: 18.4µM*; DT40 TDP1 no CPT: inconclusive; HT1080NT lethal: 5.2%; KB-3-1 tox: inactive; HT1080 IDH1KD tx: 9.8%

What do the screens show for `O=C(Nc1ccc(Cl)c(S(=O)(=O)N2CCOCC2)c1)[C@@H]1CCCN1C(=O)c1cccs1`?
TDP1 cell CPT: -3.2%; DT40 TDP1 no CPT: -7.5%; HT1080NT lethal: 1.7%; HT1080 IDH1KD tx: -2.5%

Results for COc1cccc(NS(=O)(=O)c2ccc3c(c2)N(C)C(=O)CC(=O)N3C)c1 ?
KB-V1 MDR tox: inconclusive; TDP1 cell CPT: -2.7%; DT40 TDP1 no CPT: -16.9%; KB-3-1 tox: inactive

How did COc1ccc(NC(C)C(=O)N/N=C/c2c(O)ccc3ccccc23)cc1 (stereo not drawn) do in these assays?
KB-V1 MDR tox: inconclusive; TDP1 cell CPT: 4.61µM*; DT40 TDP1 no CPT: 5.8µM*; HT1080NT lethal: -20.5%; KB-3-1 tox: inconclusive; HT1080 IDH1KD tx: inconclusive

Results for O=C(NCCS(=O)(=O)N1CCN(Cc2ccccc2)CC1)c1ccccc1 ?
KB-V1 MDR tox: inactive; TDP1 cell CPT: 6.4%; DT40 TDP1 no CPT: inconclusive; HT1080NT lethal: 5.3%; KB-3-1 tox: inactive; HT1080 IDH1KD tx: 4.0%
